From PubChem BioAssay (Tox21) come the findings set out here.

Records with an inconclusive call do not appear. Where a call stands in place of a potency, no number is given. Active and inactive are the calls of the source. Calls follow the shape of the dose curve; as a rule, active = well fitted inhibition curve with a large enough effect in the signal ratio in the repeat runs, with a control signal flat; inconclusive = weak or mixed curves, or effect the other way; inactive = flat fitted curve, though single readings scatter; the % refers to the signal ratio.
Potency is read from the fitted curve at half-maximal effect.

Chain of D(2) dopamine receptor (Homo sapiens) (P14416 whole entry, looked up): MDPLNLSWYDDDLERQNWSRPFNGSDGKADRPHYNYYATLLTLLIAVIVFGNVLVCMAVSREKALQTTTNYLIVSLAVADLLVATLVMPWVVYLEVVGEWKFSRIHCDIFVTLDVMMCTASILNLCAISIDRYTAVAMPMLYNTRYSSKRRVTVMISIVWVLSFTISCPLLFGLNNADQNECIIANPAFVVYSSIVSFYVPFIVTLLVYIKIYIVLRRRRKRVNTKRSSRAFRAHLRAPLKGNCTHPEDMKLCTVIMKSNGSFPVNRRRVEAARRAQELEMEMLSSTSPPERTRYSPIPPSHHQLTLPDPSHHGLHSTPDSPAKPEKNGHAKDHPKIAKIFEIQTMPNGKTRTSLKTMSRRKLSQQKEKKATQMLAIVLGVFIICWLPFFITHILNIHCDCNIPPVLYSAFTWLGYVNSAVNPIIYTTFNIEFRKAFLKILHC

This test deals with D(2) dopamine receptor (Homo sapiens) (UniProt P14416). Put plainly: Dopamine D2 receptor (DRD2) small molecule antagonists, cell-based qHTS assay (AID 1963595). To be noted: HEK293-DRD2 cAMP HTRF antagonist mode; series mostly up to 92.4 µM; activity change, negative = inhibition: at the top concentration. In outline:
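Human DRD2 antagonist qHTS measuring cAMP by HTRF. The cells are exposed to compound for 10 min, then to NKH477 (200 nM) and quinpirole (12 nM) for 30 min at RT, with Ro20-1724 (0.1 mM) present throughout.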
In the case of `N#Cc1ccccc1`, the Potency result is “inactive”.

`C=C(CC(=O)O)C(=O)O`: the Potency entry is “inactive”.

With `O=C(OCC1CCC2OC2C1)C1CCC2OC2C1` (centres undefined), the Potency entry is “inactive”.

Regarding `CC(=O)NS(=O)(=O)c1ccc(N)cc1`, the Potency entry is “inactive”.

For `Cc1cc(CC(=O)O)n(C)c1C(=O)c1ccc(Cl)cc1`, the Potency entry was “inactive”.

Consider `CCCCNS(=O)(=O)c1ccccc1`, for which the Potency entry was “inactive”.

As to `C[C@]12C=CC(=O)C=C1CC[C@H]1[C@@H]3C[C@@H](O)[C@](O)(C(=O)CO)[C@@]3(C)C[C@H](O)[C@@]12F`, the Potency entry is “inactive”.

Regarding `Cc1cc(C)c(O)c(C)c1`, the Potency entry is “inactive”.

For the molecule `Nc1ccc(S(=O)(=O)Nc2cnc3ccccc3n2)cc1`, the Potency entry is “inactive”.

For the molecule `COC(=O)[C@H]1[C@H]2C[C@@H]3c4[nH]c5cc(OC)ccc5c4CCN3C[C@H]2C[C@@H](OC(=O)c2cc(OC)c(OC)c(OC)c2)[C@@H]1OC`, the Potency result is “inactive”.

Turning to `CN(C)c1ccc(C(=C2C=CC(=[N+](C)C)C=C2)c2ccccc2)cc1`, the Potency was 16.8 µM (active).

For the molecule `c1ccc2cc(Nc3ccc(Nc4ccc5ccccc5c4)cc3)ccc2c1`, the “activity change, negative = inhibition” value was 5.16% (inactive).

Take `COCCc1ccc(OCC(O)CNC(C)C)cc1` (centres undefined): the Potency entry is “inactive”.

On to `COc1ccc([C@@H]2CC(=O)c3c(O)cc(O[C@@H]4O[C@H](CO[C@@H]5O[C@@H](C)[C@H](O)[C@@H](O)[C@H]5O)[C@@H](O)[C@H](O)[C@H]4O)cc3O2)cc1OC`, for which the Potency entry is “inactive”.

Take `CC(=O)N[C@@H](CS)C(=O)O`: the Potency result was “inactive”.

For the molecule `OCC1CCCO1` (centres undefined), the Potency result was “inactive”.

Consider `CC(=O)OCc1ccc2c(c1)OCO2`, for which the Potency entry is “inactive”.

As for `Cc1cc(C)c(C)cc1C`, the Potency result is “inactive”.

For the molecule `Oc1c(Cl)cc(Cl)c(Cl)c1Cl`, the Potency entry was “inactive”.

On to `CC1(C)C(=O)N(Cl)C(=O)N1Cl`, for which the Potency entry was “inactive”.

`Cc1ccc(C)c(O)c1`: the Potency result was “inactive”.

On to `NC(N)=S`, for which the Potency entry was “inactive”.

Take `CCCCCCCCCCO`: the Potency result was “inactive”.

For the molecule `OCCOCCOCCOCCO`, the Potency result is “inactive”.

Regarding `O=c1cc[nH]c(=S)[nH]1`, the Potency result is “inactive”.

Regarding `CCCCCCCCCCCCCC(=O)O`, the Potency entry is “inactive”.

`O=S(=O)(O)c1ccc2cc(O)ccc2c1`: the Potency entry was “inactive”.

Consider `Oc1ccc(Cc2ccccc2O)cc1`, for which the Potency result is “inactive”.

In the case of `ClC1=C(Cl)C(Cl)(Cl)C(Cl)=C1Cl`, the Potency entry was “inactive”.

Turning to `CCOC(=O)CC(=O)OCC`, the Potency entry was “inactive”.

`CCCCOCCOCCOC(C)=O`: the Potency result was “inactive”.

On to `CCn1c2ccccc2c2cc(N)ccc21`, for which the Potency result is “inactive”.

Turning to `CC(=O)CC(=O)N(C)C`, the Potency entry was “inactive”.

Turning to `C=CCCCCCCCCCC`, the Potency entry is “inactive”.

Regarding `CC1=C(/C=C/C(C)=C/C=C/C(C)=C/C(=O)O)C(C)(C)CCC1`, the Potency entry is “inactive”.

For the molecule `CCCCCNCCCCC`, the Potency result is “inactive”.

In the case of `O=C(CC(C(=O)OC1CCCCC1)S(=O)(=O)O)OC1CCCCC1` (centres undefined), the Potency entry is “inactive”.

In the case of `CN(C)CCOC(=O)COc1ccc(Cl)cc1`, the Potency entry is “inactive”.

`CCCN(CCC)C(=O)SCC`: the Potency entry is “inactive”.
